Hits are enriched below; roughly 9.5% of the tested compounds scored in any of these assays.
HPGD block: inhibitors of human 15-hydroxyprostaglandin dehydrogenase (HPGD) | AID 894 | hit rate 4.3% among 150,000 | Potency, µM, usual class: inhibitors | purified HPGD, NADH fluorescence kinetic, PGE2 substrate | P15428; active = well fitted inhibition curve with a large enough effect, not every such curve was filed as active; inconclusive = small, poorly fitted or top-dose-only effect, or another doubt; inactive = no such curve, though single readings can be large or run the other way
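NADH formation kinetics: reaction with 30 uM PGE2 and 1 mM NAD+ (final), 20 nM enzyme, Tris-HCl pH 8 with Tween 20, after 15 min compound preincubation at room temperature. Fluorescence change, last versus first of five reads.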
Tau ThT inhib: blocks human tau fibril formation measured by thioflavin T; P10636; recombinant tau K18 P301L, heparin-induced fibrillization, ThT fluorescence; Potency, µM (titrated, usually from 57.4 µM), hits mostly inhibitors; hit rate 2.1% among 270,000; also: nearly all actives have a fitted effect of over 55% in size
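In this qHTS, human K18 P301L tau is incubated with compound and heparin for 6 hr at 37 C, and Thioflavin T fluorescence then reports fibril load.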
ALDH1A1 block: inhibitors of human aldehyde dehydrogenase 1A1. P00352. Purified ALDH1A1, NADH fluorescence, propionaldehyde substrate. Potency, µM (doses to about 75.3 µM), actives largely listed as inhibitors. hit rate 7.3% among 220,000; active = well fitted inhibition curve with a large enough effect, not every such curve was filed as active; inconclusive = small, poorly fitted or top-dose-only effect, or another doubt; inactive = no such curve, though single readings can be large or run the other way
Target sequence (P00352 whole entry, looked up): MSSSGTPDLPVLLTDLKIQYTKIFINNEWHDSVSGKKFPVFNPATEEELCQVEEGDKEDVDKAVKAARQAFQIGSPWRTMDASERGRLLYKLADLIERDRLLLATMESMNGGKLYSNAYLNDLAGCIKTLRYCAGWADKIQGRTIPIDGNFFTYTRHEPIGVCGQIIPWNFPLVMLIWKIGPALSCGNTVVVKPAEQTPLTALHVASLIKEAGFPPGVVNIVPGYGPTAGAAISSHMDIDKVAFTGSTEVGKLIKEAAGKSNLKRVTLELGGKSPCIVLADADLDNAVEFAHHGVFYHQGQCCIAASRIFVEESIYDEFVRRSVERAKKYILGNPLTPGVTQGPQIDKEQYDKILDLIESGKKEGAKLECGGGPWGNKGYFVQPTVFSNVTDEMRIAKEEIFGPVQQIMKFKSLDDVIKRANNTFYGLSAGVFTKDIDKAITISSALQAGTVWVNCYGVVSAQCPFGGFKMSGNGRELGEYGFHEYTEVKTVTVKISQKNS
Tau fibril FP: blocks human tau fibril formation measured by polarization; hit rate 0.39% among 280,000; K18 P301L tau heparin fibrillization, Alexa594 FP, 6 h; Potency, µM (highest dose often 57.7 µM), most hits filed as inhibitors; also: nearly all actives have a fitted effect of over 55% in size
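Read-out: fluorescence polarization of Alexa 594-labeled tau (0.24 uM), 555 nm excitation, 632 nm emission. Mixtures held 15 uM unlabeled K18 P301L, compound and 20 uM heparin, pH 7 acetate buffer, incubated 6 hr at 37 C.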
Tau fluor counter: counter-screen for tau fibril formation inhibitors | Potency, µM (series often up to 57.7 µM) | tau K18 P301L (four-repeat tau fragment) Alexa594 fluorescence, heparin fibrillization | hit rate 0.93% among 280,000 | AID 1463; also: nearly all actives have a fitted effect of over 55% in size
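Human K18 P301L tau (15 uM unlabeled plus 0.24 uM Alexa 594-labeled, final) in 100 mM sodium acetate pH 7 was mixed with compound and 20 uM heparin and incubated 6 hr at 37 C.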
NPSR antag: blocks cAMP signaling of the human neuropeptide S receptor; CHO-NPSR cells, cAMP TR-FRET, antagonist mode; Potency, µM (titrated, usually from 38.3 µM), usual class: inhibitors; hit rate 1% among 220,000; AID 1461; also: nearly all actives have a fitted effect of over 50% in size
A number is an active result; – = inactive; ? = inconclusive; · = not tested or not shown; [ ] = dose if it differs, or a comment. Unless noted, calls follow the shape of the dose curve; as a rule, active = well fitted curve in the direction sought with a large enough effect; inconclusive = small, poorly fitted or top-dose-only effect, or another doubt; inactive = no such curve, though single readings can be large; an effect the other way counts as inactive or inconclusive.

SMILES | HPGD block | Tau ThT inhib | ALDH1A1 block | Tau fibril FP | Tau fluor counter | NPSR antag
CC1CCCCC1NC(=O)C1CCN(C(=O)NC2CCCCC2)CC1 (stereo not given) | – | – | – | – | – | –
COc1cccc(CNS(=O)(=O)c2ccc3[nH]c4c(c3c2)CCCCC4)c1 | · | – | · | ? | 13µM[quencher] | ·
COC(=O)c1ccc2c(c1)C(C)(C)C(/C=C/c1ccc(OC)c(OC)c1OC)=[N+]2C | – | ? | – | – | – | 10µM
CCCCN1C(=O)C(O)(CC(=O)c2ccc(C(C)(C)C)cc2)c2ccccc21 (stereo not given) | · | – | · | – | – | ·
COc1ccc(/C=C/C(=O)NC(=S)Nc2ccc(S(=O)(=O)Nc3cc(OC)ncn3)cc2)cc1 | · | – | 28µM | ? | – | –
O=C(c1ccc(S(=O)(=O)Nc2ccccc2)cc1)N1CCOCC1 | – | – | – | – | – | –
CC(C)C(=O)Nc1cc(S(=O)(=O)Nc2ccc(Cl)cc2)ccc1Cl | · | – | – | – | – | –
CCOC(=O)C1=C(C)NC(=O)CC1c1cc2c(cc1[N+](=O)[O-])OCO2 (stereo not given) | · | 22µM | ? | ? | ? | –
COc1ccc(O[C@H]2C=C[C@@H](c3ccccc3)O[C@H]2COC(=O)N2CCCCC2)cc1 | · | –[11.5 µM] | ? | –[11.6 µM] | –[11.6 µM] | ·
Cc1cccc(C2=NN(c3ccccc3)[C@@H](C(=O)N3CCOC3=O)[C@@H]2c2ccc(F)cc2)c1 | ? | – | ? | – | ? | ·
Cc1ccc2cc(C)c(Sc3nnnn3-c3ccccc3)nc2c1 | – | – | 5.62µM | – | – | –
CCOC(=O)CNC(=O)O[C@@H]1Cc2cc(OC)ccc2O[C@H]1c1cccc(OC)c1 | – | – | – | – | – | ·
O=C(Cc1cccc2ccccc12)N/N=C/c1ccc(Sc2nc3ccccc3s2)o1 | ? | – | – | – | – | –
COc1ccc(OCc2n[nH]c(=S)n2-c2ccc(C)cc2)cc1 | · | – | ? | – | – | –
CCOC(=O)CNC(=O)O[C@H]1C(=O)c2cc(OC)ccc2O[C@@H]1c1ccc(OC)c(Br)c1 | – | – | – | ? | – | ·
O=C(O)c1ccc(-c2nc(-c3ccccc3)c(-c3cccs3)[nH]2)cc1 | · | · | · | ? | – | –
CCOc1ccccc1NC(=O)Nc1ccc2nc(N3CCN(C)CC3)cc(C)c2c1 | · | 14µM | · | – | 10µM[quencher] | ·
O=C(Nc1ccccc1Br)C1CCCN(S(=O)(=O)c2cccc3nsnc23)C1 (stereo not given) | · | – | · | – | – | ·
Cc1sc2c(c1C)c(=O)n(Cc1ccccc1)c(=O)n2CC(=O)Nc1cccc(Cl)c1 | · | ? | · | 31.6µM | – | ·
Fc1ccc(-c2nc3cnccn3c2NC2CCCC2)cc1 | · | – | – | –[2.34 µM] | – | –
N#CC(=C(/N)Sc1ccccc1N)/C(C#N)=C(\N)Sc1ccccc1N | · | 14µM | · | · | 18µM[quencher] | ·
Cc1sc2ncnc(N/N=C/c3ccc(O)cc3)c2c1C | – | 4.5µM | – | – | 13µM[quencher] | –
CCOc1ccc(NC(=S)NCC(c2cccnc2)N2CCOCC2)cc1 (stereo not given) | · | – | – | – | – | –
Cc1ccc(CNC(=O)NCc2noc3ccc(C)cc23)cc1 | · | – | · | – | – | ·
COc1cc(C(CC(=O)NCc2ccccc2Cl)N2Cc3ccccc3C2=O)cc(OC)c1OC (stereo not given) | · | – | · | – | – | ·
SMILES | HPGD block | Tau ThT inhib | ALDH1A1 block | Tau fibril FP | Tau fluor counter | NPSR antag
COc1cccc(NC(=O)Cn2c(=O)n(-c3ccc(Cl)cc3)c(=O)c3sc4ccccc4c32)c1 | · | – | · | ? | – | ·
Cn1c(N)c(C(=O)COC(=O)c2cc(-c3ccccc3)nc3ccccc23)c(=O)n(Cc2ccccc2)c1=O | ? | – | – | 14µM | ? | –
NC(=O)SCC(=O)Nc1cccc(Cl)c1 | – | ? | 0.6µM | ? | – | –
O=C1C(Cl)=C(Nc2ccc(O)cc2)C(=O)c2ccccc21 | · | 2µM | · | 3.5µM | 2µM[quencher] | ?
Cc1ccc(S(=O)(=O)NNc2nc3ccccc3nc2C(F)(F)F)cc1 | 3.2µM | ? | 7.1µM | – | – | –
CCN(CC)S(=O)(=O)c1cc(C)ccc1NC(=S)Nc1cccnc1 | · | – | ? | 31.6µM | ? | –

Screens from PubChem.
